Shown is part of a subset that was picked to be rich in hits.
Pf Dd2 inh = qHTS Primary assay for Inhibitors of Plasmodium falciparum Dd2 growth in vitro | 4.3% of 120,000 active | P. falciparum Dd2 growth, SYBR Green, 72 h | AID 1347417, 2020 | Potency, µM (series often up to 28.9 µM), actives largely listed as inhibitors; active = well fitted inhibition curve with a large enough effect; also: nearly all actives have a fitted effect of over 65% in size
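Infected erythrocytes (Dd2, 0.3% parasitemia, 2.5% hematocrit final) are added to compound in RPMI-1640/Albumax II medium, grown 72 h at 37C in low oxygen, then lysed with saponin/Triton-X containing SYBR Green and read by fluorescence.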
Hits are given with their value; 0 = inactive; [ ] = remark or other dose.

SMILES	Pf Dd2 inh
CCN(CC)C(=O)c1csc(N2CCN(c3cccc(Cl)c3)CC2)n1	0
COc1ccc(C)cc1NC(=O)c1oc2ccc(S(=O)(=O)N(C)C3CCCCC3)cc2c1C	0
Cc1ccc(C)c(S(=O)(=O)c2cn(C)c3cc(N4CCCCC4C)c(F)cc3c2=O)c1 (stereo unspecified)	11µM
O=C(Cn1c(=O)oc2ccccc21)NCc1ccc(Cl)cc1	0
CC(=O)N1CCc2c(sc3c2c(=O)n(Cc2ccccc2)c(=O)n3Cc2ccccc2F)C1	0
C#CCNC(=O)C[C@@H]1C[C@@H](C(C)C)[C@H](CNS(=O)(=O)c2cccc(C#N)c2)C=C1C	11.2µM
O=C(NCCn1cc(SCc2ccccc2Cl)c2ccccc21)c1cccs1	11µM
CCOc1ccc(-c2cn3c(n2)sc2cc(C(=O)NCCc4ccc(OC)cc4OC)ccc23)cc1	5.6µM
CCN1CCN(c2ncc3c(n2)CCN(Cc2cccc(F)c2F)C3)CC1	0[5.79 µM]
COc1cccc(N2C(=O)NC(=NC3CCCC3)C23CCN(C(=O)c2ccccc2)C3)c1 (stereo unspecified)	0
COc1ccc2nc(C[C@@H]3C[C@@H](C(C)C)[C@H](CNC(=O)CC4(CC(=O)O)CCCC4)C=C3C)[nH]c2c1	0
O=c1[nH]c(C2CCCN(Cc3ccccc3)C2)nn1-c1ccccc1 (stereo unspecified)	0
CCc1ncc(-c2ccccc2)[nH]1	0
CC(C)c1ccccc1Oc1c(C(F)(F)F)oc2c(CN3CCN(C)CC3)c(O)ccc2c1=O	0.32µM
CCOc1ccc(CN2CCc3nc(N4CCN(c5ccccn5)CC4)ncc3C2)cc1OC	0
COc1cc(F)ccc1-c1cc(-c2c(C)noc2C)c2cncn2c1	3.55µM
COc1ccc(CN2CCc3nc(C(=O)Nc4ccc(Cl)cc4)oc3CC2)cn1	2.5µM
COC(=O)[C@@H]1Cc2c([nH]c3ccccc23)[C@H]2C[C@H](NCCN3CCOCC3)C[C@@H](c3ccc(F)cc3)N21	11.2µM
O=C1NC2(CCN(C(=O)c3cccnc3)C2)N=C1c1cccnc1 (stereo unspecified)	0
Fc1ccc2nc(CO[C@H]3CN(C4CCOCC4)C[C@H]3F)[nH]c2c1	0
CCN(CC)Cc1cnc2c(C(=O)NCCc3cnccn3)cnn2c1	0
N#Cc1ccc(O[C@@H]2CCOC[C@H]2NC(=O)CCCn2cncn2)cc1	0
COc1ccc(C(=O)N2CCC3(CC2)CCN(Cc2cccs2)c2ccccc2O3)cc1	0
COc1ccc(CN2CC(Oc3ccc(F)cc3C)C2)cc1	11µM
CCN(CC)c1ccc(NC(=O)CCS(=O)(=O)c2cccc3nsnc23)c(C)c1	0
SMILES	Pf Dd2 inh
COC[C@@H]1CN(Cc2cnn(C)c2)C[C@H]1c1ccncc1	0
Cc1ccccc1C(=O)N1CCC2(CC1)NCc1ccccc1-n1ccnc12	0[5.79 µM]
COCCC(=O)N1CCCCCC1CN1CCOCC1 (stereo unspecified)	0
CN1C(=O)CCC2(CNC(=O)NC3CCCC3)CCC=C12 (stereo unspecified)	0
COc1ccc(OCc2nc3ccccc3n2Cc2ccc(C(C)(C)C)cc2)cc1	11µM
O=C1CC2CCN(C(=O)c3ccccc3)CC2CCN1 (stereo unspecified)	0
O=C(c1ccc(N2CCC(CO)C2)nc1)N1CCC(Oc2cccnc2)CC1 (stereo unspecified)	0
O=C1NC(C(=O)NCCCc2ccccc2)Cn2cccc21 (stereo unspecified)	0
Cc1cccc(CNC(=O)CN2CC(C)Sc3ccccc32)c1 (stereo unspecified)	0
COc1ccc(-c2cn3c(n2)sc2cc(C(=O)NC4CCCCCC4)ccc23)cc1	0
COc1cc(OC)cc(-c2onc(C)c2C(=O)NCc2cccc(Cl)c2)c1	0
COCC1CN(C(C)=O)CC12CCN(C(=O)CCCc1ccccc1)CC2 (stereo unspecified)	0
CN(C)C(=O)c1cc2c(s1)CCC(C(=O)N1CCN(c3ccccn3)CC1)C2 (stereo unspecified)	0
COc1cc(OC)c(OC)cc1CN1C[C@@H]2C(=O)N(C)C(=O)[C@@H]2C1	0
Cc1sc2cc(C(=O)NCc3cccnc3)[nH]c2c1CN1CCCCC1	0
O=[S+]1([O-])NC2(CCN(CC3CCCCC3)C2)CNc2ccccc21 (stereo unspecified)	0
Cc1cnc(CC2CCN(S(=O)(=O)Cc3ccccc3)C2)n1C(C)C (stereo unspecified)	4.47µM
COc1ccc(-c2cc(N3CCC(NC(=O)c4ccc(C)c(C)c4)C3)n[nH]2)cc1 (stereo unspecified)	0
O=C(c1cc(-c2cccc(C(F)(F)F)c2)c2nncn2n1)N1CCCC1	0
CN1CCNc2nc(COc3ccccc3OC(F)(F)F)n(Cc3ccccc3)c2C1=O	0
COC[C@H]1C[C@@H](NC(=O)c2cncnc2)[C@H](O)[C@@H]1O	0
O=C(COc1ccccc1Cl)Nc1ccc2nc(SCC(=O)N3CCOCC3)sc2c1	0
COc1ccc(C2Cn3cnc(C(=O)N4CCC(C(=O)Nc5ccc(Cl)cc5)CC4)c3CO2)cc1 (stereo unspecified)	0
Cc1ccc(-n2c(=O)c3cccnc3n2CC(=O)Nc2cc(C)cc(C)c2)cc1	0
Cc1cc(C(=O)N2CCCC(n3c(C)cnc3C3CC3)C2)n(C)n1 (stereo unspecified)	0
SMILES	Pf Dd2 inh
CCCC(=O)N1CCC2(CC1)C(=O)N(C)c1ccccc12	0
Cc1ccc(CN2CCN(C3CCN(Cc4ccccn4)CC3)CC2CCO)o1 (stereo unspecified)	0
Cn1nc(-c2ccc(F)cc2)cc1[C@H]1CN2CC[C@H]1C[C@@H]2CNC(=O)COc1ccccc1	0
NC(=O)CNC(=O)c1cc2c(s1)CCN(C(=O)c1ccc(Cl)cc1)C2	0
COc1ccccc1CC(=O)NCC(=O)N1CCN(c2ccccn2)CC1	0
CN1C(=O)C2(CCN(S(=O)(=O)c3ccc(F)cc3)C2)c2ccccc21 (stereo unspecified)	0
Cn1cc(-c2ccncc2)cc1C(=O)NC1CCN(Cc2ccccc2)CC1	5µM
CN(CC1CCOCC1)C(=O)Nc1cc(F)cc(F)c1	0
O=C(N[C@@H]1CCC[C@@H]1C(=O)NCCc1ccccc1)c1ccncc1	0
Cc1ccsc1CN1CCOc2ccc(C(=O)NCc3ccccc3F)cc2C1	0
O=C(c1cc2ccccc2[nH]1)N1CC2CC(C1)[C@@H]1CCCC(=O)N1C2 (stereo partly specified)	0
O=C(Cn1cc(S(=O)(=O)c2ccc(F)cc2)c(=O)c2cc3c(cc21)OCO3)Nc1ccccc1	0
Nc1nc2c(s1)C(c1cccc(F)c1F)CC(=O)N2 (stereo unspecified)	0
COC(=O)CNC(=O)c1nc(-c2ccc(F)cc2)c2ccccn12	0
O=C(Nc1ccc(OC(F)(F)F)cc1)C1CCCN(S(=O)(=O)c2cccc3nonc23)C1 (stereo unspecified)	0
Cc1cc(C(=O)N2CCc3nnc([C@@H]4C[C@@H](O)CN4C)n3CC2)n(C)n1	0
CCNc1ncc(CN2CCCC(CCc3cccc(C(F)(F)F)c3)C2)cn1 (stereo unspecified)	7.9µM
COc1ccc(C(C)NC(=O)c2noc(-c3ccc4c(c3)OCO4)n2)cc1 (stereo unspecified)	0
c1cncc(Nc2cc3c(cn2)CN(Cc2ccc4[nH]ccc4c2)CCN3)c1	2.8µM
O=C(c1ccoc1)N1CC2CC(C1)[C@H]1CCCC(=O)N1C2 (stereo partly specified)	0
